Experimental data as given in PubChem BioAssay (EPA / NIEHS).
Where “and” joins values, the source holds several entries; their conditions need not be identical. Identical values can stand only once. A structure can be active in one record and inactive in another. Calls of active or inactive are those of the source. How the source made its calls: active means hit-call score of the fitted dose curve at least 0.9, where 1 is the maximum; inactive means score below 0.9.

Assays:
[1] = ATG_CRE_CIS: Attagene CIS-FACTORIAL HepG2 Assay for human cAMP Responsive Element (CRE) binding protein 3 (AID 2282926); conditions: HepG2 CRE cis-reporter, Attagene multiplexed mRNA; actives raise or lower the signal
In short: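 Human liver HepG2, transient MRTU transfection, 24 h compound exposure. Total RNA → oligo(dT) RT → PCR → 6-FAM primer extension → HpaI cut → CE. Activity called both directions vs DMSO.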

[2] = biological target: CCAAT/enhancer-binding protein beta (Homo sapiens) (UniProt P17676); experiment: ATG_C_EBP_CIS: Attagene CIS-FACTORIAL HepG2 Assay for human CCAAT/Enhancer Binding Protein (C/EBP) beta (AID 2282927); conditions: HepG2 Attagene cis-factorial transcription factor reporter; actives raise or lower the signal
In short: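 HepG2, transient MRTU transfection, 24 h treatment. RT-PCR plus CE fluorescence; DMSO negative control, bidirectional fit.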

[3] = ATG_CMV_CIS: Attagene CIS-FACTORIAL HepG2 Assay for human CMV (Internal Marker) (AID 2282928); conditions: HepG2 CMV promoter reporter, transcription factor profiling; actives raise or lower the signal;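 further: endpoint acts as a background internal control marker rather than a target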
In short: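 Endogenous transcription factor activity read in HepG2 via transfected cis-promoter reporter units. After 24 h dosing, reporter mRNA measured by RT-PCR/capillary electrophoresis; gain or loss of signal fit relative to DMSO.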

[4] = ATG_DR4_LXR_CIS: Attagene CIS-FACTORIAL HepG2 Assay for human Liver X Receptor (LXR), DR4 submotif (AID 2282929); conditions: HepG2 Attagene DR4 cis-reporter, mRNA transcription; actives raise or lower the signal
In short: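 HepG2, transient MRTU transfection, cis-element (DR4) promoter; 24 h compound exposure; total RNA → oligo(dT) RT → PCR → 6-FAM primer extension → HpaI cut → CE. Gain/loss vs DMSO, bidirectional fit.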

[5] = biological target: Aryl hydrocarbon receptor (Homo sapiens) (UniProt P35869); experiment: ATG_Ahr_CIS: Attagene CIS-FACTORIAL HepG2 Assay for human Aryl Hydrocarbon Receptor (Ahr) (AID 2282930); conditions: HepG2 AhR cis-factorial reporter transcription; actives raise or lower the signal
In short: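 Endogenous factor activity is tracked through cis-promoter reporter units transfected into HepG2 cells. Transcript levels at 24 h are read by fluorescent RT-PCR and capillary electrophoresis, with activity in either direction scored relative to DMSO.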

[6] = ATG_AP_1_CIS: Attagene CIS-FACTORIAL HepG2 Assay for human Activator Protein 1 (AP-1) (AID 2282931); conditions: HepG2 Attagene cis-factorial AP-1 reporter mRNA; actives raise or lower the signal
In short: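 Transient MRTU transfection of HepG2 → 24 h chemical treatment → RNA isolation, RT-PCR, 6-FAM labelling, HpaI digest → capillary electrophoresis. Fit: bidirectional, DMSO negative control.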

[7] = ATG_AP_2_CIS: Attagene CIS-FACTORIAL HepG2 Assay for human Activator Protein 2 (AP-2) (AID 2282932); conditions: HepG2 AP-2 cis-reporter, Attagene transcription factor profiling; actives raise or lower the signal
In short: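 Multiplexed mRNA reporter assay in HepG2: cis-regulated units report endogenous factor activity after 24 h treatment. Fluorescence from capillary electrophoresis of RT-PCR products gives the signal, with DMSO as baseline.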

[8] = ATG_BRE_CIS: Attagene CIS-FACTORIAL HepG2 Assay for human Bone Morphogenetic Protein (BMP) Response Element (BRE) (AID 2282933); conditions: HepG2 BMP response element reporter, Attagene transcription factor profiling; actives raise or lower the signal
In short: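 A HepG2 multiplex reporter system measured inducible reporter mRNA 24 h post-dosing. Detection: RT-PCR, 6-FAM primer extension, HpaI digestion, capillary electrophoresis. Activity fitted bidirectionally relative to DMSO.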

[9] = biological target: Retinoic acid receptor alpha (Homo sapiens) (UniProt P10276); experiment: ATG_DR5_RAR_CIS: Attagene CIS-FACTORIAL HepG2 Assay for human Retinoic Acid Receptor Alpha (RARE), DR5 submotif (AID 2282934); conditions: HepG2 Attagene cis-factorial RARE DR5 reporter, mRNA; actives raise or lower the signal;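 on AC50: reporter responds to endogenous RAR alpha beta and gamma in HepG2 not RARA alone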
In short: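 After 24 h of chemical exposure, transiently transfected HepG2 cells were lysed for total RNA; the DR5-regulated reporter transcript was quantified via RT-PCR and capillary electrophoresis, with activity fitted bidirectionally against DMSO.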

[10] = biological target: Transcription factor E2F1 (Homo sapiens) (UniProt Q01094); experiment: ATG_E2F_CIS: Attagene CIS-FACTORIAL HepG2 Assay for human E2F Transcription Factor 1 (AID 2282935); conditions: HepG2 Attagene cis-reporter, E2F reporter RNA transcripts; actives raise or lower the signal
In short: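 Measures reporter transcript levels via RT-PCR with capillary electrophoresis detection in HepG2 cells harboring cis-regulated reporter units; 24 h post-dose; bidirectional curve fitting with DMSO as baseline.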

[11] = ATG_E_Box_CIS: Attagene CIS-FACTORIAL HepG2 Assay for human Enhancer Box (E-box) (AID 2282936); conditions: HepG2 E-box cis-reporter transcription, actives raise or lower the signal
In short: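 First, HepG2 cells receive multiple cis-regulated reporter constructs by transient transfection. Next, chemicals are applied for 24 h. Finally, reporter mRNA is quantified via RT-PCR and capillary electrophoresis, with DMSO as baseline.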

[12] = ATG_M_61_CIS: Attagene CIS-FACTORIAL HepG2 Assay for M61 Transcription Factor (Internal Marker) (AID 2282937); conditions: HepG2 Attagene CIS-FACTORIAL M61 internal marker reporter; actives raise or lower the signal
In short: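 Human liver HepG2, transient MRTU transfection (cis promoter elements), 24 h compound. Total RNA → oligo(dT) RT → PCR → FAM label → HpaI → CE. Internal background marker; bidirectional fitting, DMSO = baseline.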

[13] = ATG_EGR_CIS: Attagene CIS-FACTORIAL HepG2 Assay for human Early Growth Response 1 (EGR1) (AID 2282938); conditions: HepG2 Attagene CIS-FACTORIAL EGR reporter mRNA; actives raise or lower the signal
In short: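 Transient transfection of human HepG2 with multiple cis-regulated reporter units, chemical exposure 24 h, total RNA isolated. Reverse transcription, PCR, fluorescent labelling and capillary electrophoresis quantify reporter transcripts; activity fitted bidirectionally against DMSO.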

[14] = ATG_ERE_CIS: Attagene CIS-FACTORIAL HepG2 Assay for Estrogen Response Element (ERE) (AID 2282940); conditions: HepG2 ERE cis-reporter, Attagene RNA transcript; actives raise or lower the signal
In short: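 Human liver cells (HepG2) bearing transiently transfected, promoter-regulated reporter units were exposed 24 h. Reporter mRNA induction was detected by capillary electrophoresis of labelled RT-PCR products and fitted bidirectionally to DMSO.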

[15] = ATG_Ets_CIS: Attagene CIS-FACTORIAL HepG2 Assay for human Erythroblast Transformation Specific (ETS) (AID 2282941); conditions: HepG2 ETS cis-reporter transcription, actives raise or lower the signal
In short: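 Steps: transfect HepG2 with multiple reporter units; treat compound 24 h; isolate RNA, DNase-treat, reverse-transcribe; PCR-amplify, label with 6-FAM, digest with HpaI; separate by capillary electrophoresis. Activity fitted both directions versus DMSO.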

[16] = biological target: Hepatocyte nuclear factor 3-beta (Homo sapiens) (UniProt Q9Y261); experiment: ATG_FoxA2_CIS: Attagene CIS-FACTORIAL HepG2 Assay for human Forkhead box A2 (FOXA2) (AID 2282942); conditions: HepG2 cis-reporter transcription factor activity, 24 h; actives raise or lower the signal
In short: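 Transient MRTU transfection of HepG2 liver cells; 24 h treatment; total RNA → oligo(dT) RT → PCR → FAM primer extension → HpaI cut → CE. Bidirectional fit vs DMSO.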

[17] = ATG_FoxO_CIS: Attagene CIS-FACTORIAL HepG2 Assay for human Forkhead box O (FoxO) (AID 2282943); conditions: HepG2 Attagene cis-reporter, FoxO element, mRNA; actives raise or lower the signal
In short: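 Transfected HepG2 reporter cells exposed to test chemical for 24 h; reporter RNA measured by reverse transcription, PCR and fluorescent capillary electrophoresis; curves fitted for increases and decreases against DMSO.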

[18] = ATG_GATA_CIS: Attagene CIS-FACTORIAL HepG2 Assay for human GATA Binding Protein (AID 2282944); conditions: HepG2 GATA cis-element reporter, Attagene multiplex mRNA; actives raise or lower the signal
In short: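 Transfected cis-reporter HepG2 cells were treated with chemicals for 24 hours. Total RNA was then converted to cDNA, amplified with reporter-specific primers and analysed by fluorescent capillary electrophoresis, using DMSO-treated wells as baseline.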

[19] = ATG_GLI_CIS: Attagene CIS-FACTORIAL HepG2 Assay for human Zinc Finger Protein GLI1 (AID 2282945); conditions: HepG2, Attagene cis-factorial reporter mRNA, GLI element; actives raise or lower the signal
In short: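 Transiently transfected HepG2 cells report endogenous transcription factor activity via cis-element-driven reporter units. After 24 h compound exposure, reporter mRNA was measured by RT-PCR with capillary electrophoresis; bidirectional fitting against DMSO baseline.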

[20] = ATG_M_19_CIS: Attagene CIS-FACTORIAL HepG2 Assay for M19 Transcription Factor (Internal Marker) (AID 2282939); conditions: HepG2 Attagene CIS-FACTORIAL M19 internal marker reporter; actives raise or lower the signal
In short: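 Chemical-treated HepG2 (24 h) with MRTU constructs; reporter transcripts detected by fluorescent RT-PCR fragment analysis on capillary electrophoresis. Internal background marker, DMSO as baseline.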

Measured: AC50

Transcription factor E2F1 (Homo sapiens), sequence (Q01094 whole entry, looked up): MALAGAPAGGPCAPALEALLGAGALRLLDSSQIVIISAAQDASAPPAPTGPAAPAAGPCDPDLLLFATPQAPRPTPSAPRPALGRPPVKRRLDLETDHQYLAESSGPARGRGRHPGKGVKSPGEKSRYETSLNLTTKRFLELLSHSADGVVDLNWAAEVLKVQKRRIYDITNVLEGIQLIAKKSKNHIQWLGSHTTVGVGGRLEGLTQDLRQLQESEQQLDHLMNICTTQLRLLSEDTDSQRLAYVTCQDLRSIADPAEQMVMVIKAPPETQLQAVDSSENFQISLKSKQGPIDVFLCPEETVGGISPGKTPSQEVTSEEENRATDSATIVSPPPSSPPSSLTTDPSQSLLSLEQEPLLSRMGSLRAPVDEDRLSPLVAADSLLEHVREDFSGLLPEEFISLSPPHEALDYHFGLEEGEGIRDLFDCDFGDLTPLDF
CCAAT/enhancer-binding protein beta (Homo sapiens), sequence (P17676 whole entry, looked up): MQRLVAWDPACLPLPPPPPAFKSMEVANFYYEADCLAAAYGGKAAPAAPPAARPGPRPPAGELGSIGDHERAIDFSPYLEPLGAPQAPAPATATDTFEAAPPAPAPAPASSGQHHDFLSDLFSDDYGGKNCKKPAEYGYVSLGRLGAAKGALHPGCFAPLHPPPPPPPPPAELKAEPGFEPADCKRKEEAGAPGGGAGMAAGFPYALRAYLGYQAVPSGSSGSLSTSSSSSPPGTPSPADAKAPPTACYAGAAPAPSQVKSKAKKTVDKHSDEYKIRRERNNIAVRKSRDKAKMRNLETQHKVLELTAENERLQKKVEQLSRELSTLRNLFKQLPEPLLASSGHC
Retinoic acid receptor alpha (Homo sapiens), sequence (P10276 whole entry, looked up): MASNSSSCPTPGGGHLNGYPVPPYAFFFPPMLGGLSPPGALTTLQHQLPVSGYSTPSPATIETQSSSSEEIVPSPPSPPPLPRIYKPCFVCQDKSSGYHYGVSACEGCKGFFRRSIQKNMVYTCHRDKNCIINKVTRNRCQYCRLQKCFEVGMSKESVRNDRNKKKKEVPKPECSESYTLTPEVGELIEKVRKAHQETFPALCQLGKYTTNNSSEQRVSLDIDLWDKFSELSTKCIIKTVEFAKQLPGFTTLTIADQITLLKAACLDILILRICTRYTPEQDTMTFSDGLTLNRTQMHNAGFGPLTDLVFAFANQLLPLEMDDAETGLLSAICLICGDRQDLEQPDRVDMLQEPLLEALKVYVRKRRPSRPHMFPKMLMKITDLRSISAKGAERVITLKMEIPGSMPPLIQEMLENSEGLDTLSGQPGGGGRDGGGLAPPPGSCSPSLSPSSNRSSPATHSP
Hepatocyte nuclear factor 3-beta (Homo sapiens), sequence (Q9Y261 whole entry, looked up): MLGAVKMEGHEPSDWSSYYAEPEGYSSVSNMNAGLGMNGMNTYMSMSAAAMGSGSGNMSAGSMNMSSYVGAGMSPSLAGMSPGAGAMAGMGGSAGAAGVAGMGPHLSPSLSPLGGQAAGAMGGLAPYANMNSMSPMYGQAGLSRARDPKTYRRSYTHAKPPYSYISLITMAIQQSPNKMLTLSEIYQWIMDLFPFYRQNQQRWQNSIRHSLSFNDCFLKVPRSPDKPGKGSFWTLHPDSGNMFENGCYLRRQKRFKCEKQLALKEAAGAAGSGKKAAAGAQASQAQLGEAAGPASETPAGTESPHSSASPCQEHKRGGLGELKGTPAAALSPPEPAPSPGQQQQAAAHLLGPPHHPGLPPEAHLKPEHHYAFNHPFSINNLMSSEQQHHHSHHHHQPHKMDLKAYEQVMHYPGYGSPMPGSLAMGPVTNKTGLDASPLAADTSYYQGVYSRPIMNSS
Aryl hydrocarbon receptor (Homo sapiens), sequence (P35869 whole entry, looked up): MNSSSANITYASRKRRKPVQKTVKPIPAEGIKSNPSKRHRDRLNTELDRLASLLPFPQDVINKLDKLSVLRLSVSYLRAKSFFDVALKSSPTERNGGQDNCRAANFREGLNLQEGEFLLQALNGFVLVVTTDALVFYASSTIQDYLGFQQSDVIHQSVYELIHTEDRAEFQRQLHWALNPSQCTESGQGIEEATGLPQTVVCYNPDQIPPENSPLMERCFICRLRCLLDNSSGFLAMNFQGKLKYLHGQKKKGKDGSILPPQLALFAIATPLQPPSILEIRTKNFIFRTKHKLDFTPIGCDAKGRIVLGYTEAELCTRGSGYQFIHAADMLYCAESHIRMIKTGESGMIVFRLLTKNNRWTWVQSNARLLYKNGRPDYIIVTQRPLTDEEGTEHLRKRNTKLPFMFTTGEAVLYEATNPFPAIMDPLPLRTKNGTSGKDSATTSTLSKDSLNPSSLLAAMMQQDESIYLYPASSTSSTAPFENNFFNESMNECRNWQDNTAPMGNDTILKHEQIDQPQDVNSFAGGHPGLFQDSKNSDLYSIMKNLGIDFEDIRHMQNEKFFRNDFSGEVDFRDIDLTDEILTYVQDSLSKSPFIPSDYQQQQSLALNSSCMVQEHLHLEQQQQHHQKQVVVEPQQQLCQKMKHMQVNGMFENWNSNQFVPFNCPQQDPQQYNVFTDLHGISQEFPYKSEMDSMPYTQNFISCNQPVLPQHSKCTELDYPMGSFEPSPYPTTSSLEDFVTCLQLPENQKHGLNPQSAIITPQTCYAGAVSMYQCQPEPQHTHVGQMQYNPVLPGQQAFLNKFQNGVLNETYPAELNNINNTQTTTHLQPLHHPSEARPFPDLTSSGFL

CN(C[C@@H](CC[N+]12CCC(C3CCCCC3)(CC1)CC2)c1ccc(Cl)c(Cl)c1)C(=O)c1cc(C(F)(F)F)cc(C(F)(F)F)c1
not listed: [20]
inactive: all other assays above

Cc1occc1C(=O)Nc1ccc(C(=O)N2CCC(F)(F)/C(=C\C(=O)N3CCC(N4CCCCC4)CC3)c3ccccc32)cc1
active: [4] 50.3 µM | [5] 12.3 µM | [8] 13.2 µM | [11] 27.4 µM | [13] 34.5 µM | [15] 55.9 µM | [16] 34.5 µM | [18] 46.7 µM
not listed: [9]
inactive: all other assays above

COc1cc(C(=O)NC2CCN(C)CC2)ccc1Nc1ncc2c(n1)N(C1CCCC1)CC(F)(F)C(=O)N2C
active: [1] 933 nM | [2] 472 nM | [4] 5.99 µM | [6] 5.06 µM | [7] 890 nM | [13] 2.26 µM | [15] 1.55 µM | [17] 3.63 µM
not listed: [9]
inactive: all other assays above

O=c1c(-c2ccc(O)cc2)coc2cc(O)cc(O)c12
active: [1] 27.5 µM and 50.6 µM | [2] 36.5 µM [middle of 4 runs] | [3] 19.1 µM [middle of 4 runs] | [4] 7.13 µM and 4.78 µM | [5] 34.3 µM | [7] 29.8 µM and 52.6 µM | [9] 62.3 µM
inactive: [1] | [4] | [5] | [6] | [7] | [8] | [9] | [10] | [11] | [12] | [13] | [20] | [15] | [16] | [17] | [18] | [19]

CN1C(=O)N(c2ccccc2Br)Cc2cnc(Nc3ccc4c(c3)OCC(CO)O4)nc21 (stereo unspecified)
active: [1] 5780 nM | [2] 2610 nM | [4] 27.1 µM | [6] 4.77 µM | [13] 12.2 µM
inactive: all other assays above

CCCCCCCCN(C)CCCCCCCC
active: [14] 30.2 µM
inactive: all other assays above
